Test results reported in PubChem BioAssay (EPA / NIEHS).
Values joined by “and” are separate entries in the source; they are usually repeats but may differ in a detail not shown here. Equal values may be shown once. Results filed as inconclusive are left out. A structure can be active in one record and inactive in another. Active and inactive are the calls of the source. Rule for the calls, unless noted: active = hit-call score of the fitted dose curve at least 0.9, where 1 is the maximum; inconclusive = response in the unintended direction; inactive = score below 0.9.

Assays:
[1] = CEETOX_H295R_11DCORT_noMTC: CeeTox H295R High-throughput Steroidogenesis Assay for 11-Deoxycortisol (11DCORT), maximum tolerated concentration (MTC) filtered results only (AID 2283911; active = hit-call score of the fitted dose curve at least 0.9, where 1 is the maximum; inactive = score below 0.9); settings: actives raise or lower the signal
Method in brief: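 Steroidogenesis was stimulated in H295R cells with 10 uM forskolin for 48 h before a 48 h chemical exposure. Secreted 11-deoxycortisol was measured by tandem mass spectrometry and fitted bidirectionally against DMSO controls.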

[2] = CEETOX_H295R_OHPREG_noMTC: CeeTox H295R High-throughput Steroidogenesis Assay for OH-Pregnenolone (OHPREG), maximum tolerated concentration (MTC) filtered results only (AID 2283912; active = hit-call score of the fitted dose curve at least 0.9, where 1 is the maximum; inactive = score below 0.9); settings: actives raise or lower the signal
Method in brief: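 Steroidogenesis in H295R cells (OECD 456, modified): after 48 h forskolin priming and 48 h chemical treatment, secreted 17alpha-hydroxypregnenolone is measured by HPLC-MS/MS. Activity is fitted in both directions against DMSO; concentrations are not filtered by MTT-based MTC.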

[3] = CEETOX_H295R_CORTISOL_noMTC: CeeTox H295R High-throughput Steroidogenesis Assay for Cortisol, maximum tolerated concentration (MTC) filtered results only (AID 2283916; active = hit-call score of the fitted dose curve at least 0.9, where 1 is the maximum; inactive = score below 0.9); settings: actives raise or lower the signal
Method in brief: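 Cortisol secretion measured by LC-MS/MS after 48 h chemical treatment (final 0.1% DMSO) of forskolin-primed (10 uM, 48 h) H295R cells; gain or loss fitted relative to DMSO, without maximum-tolerated-concentration filtering.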

[4] = CEETOX_H295R_CORTIC_noMTC: CeeTox H295R High-throughput Steroidogenesis Assay for Corticosterone (CORTIC), maximum tolerated concentration (MTC) filtered results only (AID 2283917; active = hit-call score of the fitted dose curve at least 0.9, where 1 is the maximum; inactive = score below 0.9); settings: actives raise or lower the signal
Method in brief: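 Following OECD 456 with minor changes, H295R cultures received 10 uM forskolin for 48 h, then test chemical at 0.1% DMSO for 48 h. Media steroids were extracted and measured by LC-MS/MS.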

[5] = target: Peroxisome proliferator-activated receptor gamma (Homo sapiens) (UniProt P37231); test: ATG_hPPARg_XSP2: Attagene TRANS-FACTORIAL Multi-Species (XSP2) HepG2 Assay for human Peroxisome Proliferator-activated Receptor gamma (PPARg) (AID 2283829);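 note: actives raise reporter mRNA above DMSO so AC50 reflects PPARg activation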
Method in brief: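 After transfecting HepG2 with GAL4-UAS reporter constructs, cells are dosed for 24 h; total RNA is reverse-transcribed, PCR-amplified, FAM-labeled, HpaI-digested and resolved by capillary electrophoresis. Activity is measured as mRNA induction relative to DMSO.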

[6] = target: mouse Peroxisome Proliferator-activated Receptor gamma (PPARg), Pparg (gene 19016) (UniProt P37238); test: ATG_mPPARg_XSP2: Attagene TRANS-FACTORIAL Multi-Species (XSP2) HepG2 Assay for mouse Peroxisome Proliferator-activated Receptor gamma (PPARg) (AID 2283830);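 note: hits are gains in reporter mRNA above DMSO so AC50 marks activation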
Method in brief: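 HepG2 cells transiently transfected with GAL4-UAS reporter units for chimeric NR-Gal4 proteins including mouse PPARg, exposed 24 h; medium contained 3 nM 6-alpha-fluorotestosterone and 1.5 nM norgestrel. Reporter mRNA quantified by RT-PCR, HpaI digestion and capillary electrophoresis, vs DMSO.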

[7] = target: Nuclear receptor subfamily 1 group I member 2 (Mus musculus) (UniProt O54915); test: ATG_mPXR_XSP2: Attagene TRANS-FACTORIAL Multi-Species (XSP1) HepG2 Assay for mouse Pregnane X Receptor (PXR) (AID 2283831)
Method in brief: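 Reporter transcripts were quantified by RT-PCR, FAM primer extension, HpaI digestion and capillary electrophoresis after 24 h of chemical exposure in transiently transfected HepG2 cells carrying chimeric receptor-GAL4 constructs; DMSO served as baseline.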

[8] = tested on: zebrafish Peroxisome Proliferator-activated Receptor gamma (PPARg), gene 557037; test: ATG_zfPPARg_XSP2: Attagene TRANS-FACTORIAL Multi-Species (XSP2) HepG2 Assay for zebrafish Peroxisome Proliferator-activated Receptor gamma (PPARg) (AID 2283833);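 note: actives increase reporter signal over DMSO so AC50 reflects activation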
Method in brief: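 Multi-species TRANS format in HepG2, 24 h dosing; medium also contained 3 nM 6-alpha-fluorotestosterone and 1.5 nM norgestrel to stimulate androgen receptor. Zebrafish PPARg-GAL4 induced reporter mRNA was measured by RT-PCR/capillary electrophoresis.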

[9] = target: zebrafish Thyroid Hormone Receptor beta (TRb), thrb (gene 30607) (UniProt Q9PVE4); test: ATG_zfTRb_XSP2: Attagene TRANS-FACTORIAL Multi-Species (XSP1) HepG2 Assay for zebrafish Thyroid Hormone Receptor beta (TRb) (AID 2283836)
Method in brief: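 Human liver HepG2, transient MRTU transfection (NR-Gal4 chimeras, GAL4-UAS reporters); 24 h compound exposure; total RNA → oligo(dT) RT → PCR → 6-FAM label → HpaI cut → CE fluorescence. DMSO = negative control/baseline.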

[10] = ATG_XTT_Cytotoxicity_XSP2: Cytotoxicity Assessment in the Attagene TRANS-FACTORIAL Multi-Species (XSP2) HepG2 Assay (AID 2283837)
Method in brief: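 HepG2 cells, transiently transfected with multiple reporter constructs, exposed to chemical for 24 h. Cell number assessed with XTT fluorescence read-out; loss of signal fitted relative to DMSO.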

[11] = target: human Thyroid hormone Receptor alpha (TRa), THRA (gene 7067) (UniProt P10827); test: ATG_hTRa_XSP2: Attagene TRANS-FACTORIAL Multi-Species (XSP2) HepG2 Assay for human Thyroid hormone Receptor alpha (TRa) (AID 2283838)
Method in brief: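 HepG2 cells were transiently transfected with GAL4-UAS reporter units for chimeric human TRa-Gal4 and dosed for 24 hours, with 3 nM 6-alpha-fluorotestosterone and 1.5 nM norgestrel present. Reporter mRNA was quantified by RT-PCR, FAM labelling and capillary electrophoresis, with gain of signal fitted versus DMSO.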

[12] = target: human Thyroid hormone Receptor beta (TRb), THRB (gene 7068) (UniProt P10828); test: ATG_hTRb_XSP2: Attagene TRANS-FACTORIAL Multi-Species (XSP2) HepG2 Assay for human Thyroid hormone Receptor beta (TRb) (AID 2283840);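 note: actives raise reporter mRNA so potency reflects agonist-like gain of signal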
Method in brief: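 Transient transfection of human HepG2 with multi-species NR-Gal4/GAL4-UAS reporter constructs; 24 h compound treatment; RNA isolation, reverse transcription, PCR and HpaI digest; capillary electrophoresis of labeled fragments; activity fitted upward versus DMSO.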

[13] = CPHEA_Stoker_NIS_Cytotoxicity: Cytotoxicity Assessment for CPHEA's Radioactive Iodide Uptake (RAIU) Assay for Sodium/Iodide Symporter (NIS) Inhibition, Stoker and Laws Labs (AID 2283897);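 for AC50: active means loss of ATP signal versus DMSO meaning cytotoxicity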
Method in brief: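 ATP luminescence (Cell Titer Glo) measured viability, with loss of signal normalized to DMSO controls. Cells: hNIS-HEK293T-EPA, seeded 40 hours prior. Dosing: 0.001–100uM, 2 hours, room temperature, uptake buffer pH 7.4.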

[14] = tested on: frog Estrogen Receptor (ER2), gene 100174814; test: ATG_frER2_XSP2: Attagene TRANS-FACTORIAL Multi-Species (XSP2) HepG2 Assay for frog Estrogen Receptor (ER2) (AID 2283828)
Method in brief: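 Multiplexed transactivation in HepG2: frog estrogen receptor fused to Gal4 drives a UAS reporter. Signal is reporter mRNA after 24 h treatment.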

[15] = target: zebrafish Thyroid Hormone Receptor alpha (TRa), thraa (gene 30670) (UniProt Q98867); test: ATG_zfTRa_XSP2: Attagene TRANS-FACTORIAL Multi-Species (XSP1) HepG2 Assay for zebrafish Thyroid Hormone Receptor alpha (TRa) (AID 2283832);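 note: actives raise zebrafish TRa-Gal4 reporter transcript above DMSO baseline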
Method in brief: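 Transient transfection of human HepG2 with GAL4-UAS reporter units, then 24 h chemical treatment. RNA isolated, reverse-transcribed, PCR-amplified, FAM-labelled, HpaI-digested and run on capillary electrophoresis. Gain-of-signal relative to DMSO.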

[16] = tested on: turtle Thyroid Hormone Receptor, alpha (TRa), gene 101949057; test: ATG_trTRa_XSP2: Attagene TRANS-FACTORIAL Multi-Species (XSP1) HepG2 Assay for turtle Thyroid Hormone Receptor, alpha (TRa) (AID 2283834);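 note: hits raise reporter mRNA over the DMSO baseline so AC50 marks activators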
Method in brief: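 Transfection of HepG2 with multiple reporter transcription units, then chemical dosing for 24 h. Total RNA was reverse-transcribed, reporter sequences PCR-amplified and FAM-labelled, then sized by capillary electrophoresis. DMSO served as baseline.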

[17] = ATG_M_61_XSP2: Attagene TRANS-FACTORIAL Multi-Species (XSP2) HepG2 Assay for M61 Transcription Factor (Internal Marker) (AID 2283835; active = hit-call score of the fitted dose curve at least 0.9, where 1 is the maximum; inactive = score below 0.9;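 note: reporter mRNA of an internal background marker read by RT-PCR and capillary electrophoresis; active means a rise in signal above the DMSO baseline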)
Method in brief: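 First, HepG2 cells are transfected with reporter units under GAL4-UAS control. Next, chemicals are applied for 24 h. Then total RNA is reverse-transcribed, amplified, fluorescently labelled and sized by capillary electrophoresis, with gain of signal scored against DMSO.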

[18] = target: frog Thyroid hormone Receptor alpha (TRa), thra-a (gene 397942) (UniProt P15204); test: ATG_frTRa_XSP2: Attagene TRANS-FACTORIAL Multi-Species (XSP2) HepG2 Assay for frog Thyroid hormone Receptor alpha (TRa) (AID 2283839)
Method in brief: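 Transfect HepG2 with multiple reporter units (GAL4-UAS), dose chemical, incubate 24 h. Isolate RNA, reverse-transcribe, PCR-amplify reporter, label with 6-FAM by primer extension, digest with HpaI, run capillary electrophoresis; induction scored against DMSO.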

Measured: AC50

Chain of human Thyroid hormone Receptor beta (TRb), THRB (gene 7068) (P10828 whole entry, looked up, the tested form may be a part): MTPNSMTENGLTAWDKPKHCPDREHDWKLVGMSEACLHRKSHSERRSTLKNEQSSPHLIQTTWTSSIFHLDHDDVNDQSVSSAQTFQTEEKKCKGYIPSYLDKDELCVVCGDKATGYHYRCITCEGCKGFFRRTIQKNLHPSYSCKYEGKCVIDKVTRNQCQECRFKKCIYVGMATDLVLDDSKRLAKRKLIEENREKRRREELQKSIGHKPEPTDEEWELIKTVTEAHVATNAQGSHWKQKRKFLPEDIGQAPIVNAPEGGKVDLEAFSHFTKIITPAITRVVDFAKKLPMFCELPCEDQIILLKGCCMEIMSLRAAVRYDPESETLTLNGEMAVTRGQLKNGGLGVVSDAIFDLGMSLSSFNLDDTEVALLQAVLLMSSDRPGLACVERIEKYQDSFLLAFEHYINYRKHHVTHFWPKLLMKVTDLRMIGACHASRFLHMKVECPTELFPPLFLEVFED
Chain of human Thyroid hormone Receptor alpha (TRa), THRA (gene 7067) (P10827 whole entry, looked up, the tested form may be a part): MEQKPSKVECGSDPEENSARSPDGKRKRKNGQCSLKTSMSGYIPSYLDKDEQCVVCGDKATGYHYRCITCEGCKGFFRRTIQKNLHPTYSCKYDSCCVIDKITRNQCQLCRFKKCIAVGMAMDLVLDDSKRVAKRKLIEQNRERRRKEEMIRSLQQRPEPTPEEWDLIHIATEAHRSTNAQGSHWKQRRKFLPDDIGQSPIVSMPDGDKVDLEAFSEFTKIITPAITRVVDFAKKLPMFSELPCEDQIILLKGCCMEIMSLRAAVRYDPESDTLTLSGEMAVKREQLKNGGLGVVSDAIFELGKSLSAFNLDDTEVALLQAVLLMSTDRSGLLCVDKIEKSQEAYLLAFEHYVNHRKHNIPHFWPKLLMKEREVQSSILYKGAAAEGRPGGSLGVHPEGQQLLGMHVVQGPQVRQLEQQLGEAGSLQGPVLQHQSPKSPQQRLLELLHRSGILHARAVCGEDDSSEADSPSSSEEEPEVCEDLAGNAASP
Chain of Nuclear receptor subfamily 1 group I member 2 (Mus musculus) (O54915 whole entry, looked up, the tested form may be a part): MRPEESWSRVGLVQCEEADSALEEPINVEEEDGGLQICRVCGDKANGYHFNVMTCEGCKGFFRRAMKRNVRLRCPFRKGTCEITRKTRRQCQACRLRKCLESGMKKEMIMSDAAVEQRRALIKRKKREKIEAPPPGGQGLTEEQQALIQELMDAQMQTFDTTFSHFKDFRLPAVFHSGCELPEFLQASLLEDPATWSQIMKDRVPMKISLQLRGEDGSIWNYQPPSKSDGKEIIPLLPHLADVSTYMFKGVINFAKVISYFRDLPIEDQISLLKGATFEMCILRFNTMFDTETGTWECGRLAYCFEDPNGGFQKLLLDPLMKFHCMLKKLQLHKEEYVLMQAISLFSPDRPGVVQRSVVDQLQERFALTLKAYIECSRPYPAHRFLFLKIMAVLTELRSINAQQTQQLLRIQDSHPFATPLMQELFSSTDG
Chain of zebrafish Thyroid Hormone Receptor beta (TRb), thrb (gene 30607) (Q9PVE4 whole entry, looked up, the tested form may be a part): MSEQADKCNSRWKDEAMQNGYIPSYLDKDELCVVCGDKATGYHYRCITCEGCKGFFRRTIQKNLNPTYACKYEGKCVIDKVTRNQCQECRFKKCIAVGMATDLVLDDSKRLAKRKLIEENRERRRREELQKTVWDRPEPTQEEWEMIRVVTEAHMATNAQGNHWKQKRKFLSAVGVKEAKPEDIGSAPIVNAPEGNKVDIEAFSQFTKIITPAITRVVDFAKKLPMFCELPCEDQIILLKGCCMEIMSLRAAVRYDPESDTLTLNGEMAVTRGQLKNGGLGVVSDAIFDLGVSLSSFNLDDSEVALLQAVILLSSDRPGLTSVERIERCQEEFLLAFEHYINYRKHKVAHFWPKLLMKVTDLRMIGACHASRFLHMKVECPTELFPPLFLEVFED
Chain of frog Thyroid hormone Receptor alpha (TRa), thra-a (gene 397942) (P15204 whole entry, looked up, the tested form may be a part): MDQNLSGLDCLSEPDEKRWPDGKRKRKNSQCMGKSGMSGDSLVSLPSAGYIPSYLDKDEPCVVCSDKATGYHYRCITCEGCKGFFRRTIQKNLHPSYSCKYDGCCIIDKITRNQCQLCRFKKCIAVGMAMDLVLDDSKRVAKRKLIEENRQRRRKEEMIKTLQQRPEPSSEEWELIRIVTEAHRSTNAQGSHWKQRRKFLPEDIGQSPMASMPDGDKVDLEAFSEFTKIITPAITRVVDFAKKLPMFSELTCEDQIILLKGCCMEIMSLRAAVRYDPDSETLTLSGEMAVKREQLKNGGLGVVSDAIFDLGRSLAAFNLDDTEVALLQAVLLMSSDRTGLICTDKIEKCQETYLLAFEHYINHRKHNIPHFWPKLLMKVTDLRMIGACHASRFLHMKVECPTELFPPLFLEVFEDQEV
Chain of Peroxisome proliferator-activated receptor gamma (Homo sapiens) (P37231 whole entry, looked up, the tested form may be a part): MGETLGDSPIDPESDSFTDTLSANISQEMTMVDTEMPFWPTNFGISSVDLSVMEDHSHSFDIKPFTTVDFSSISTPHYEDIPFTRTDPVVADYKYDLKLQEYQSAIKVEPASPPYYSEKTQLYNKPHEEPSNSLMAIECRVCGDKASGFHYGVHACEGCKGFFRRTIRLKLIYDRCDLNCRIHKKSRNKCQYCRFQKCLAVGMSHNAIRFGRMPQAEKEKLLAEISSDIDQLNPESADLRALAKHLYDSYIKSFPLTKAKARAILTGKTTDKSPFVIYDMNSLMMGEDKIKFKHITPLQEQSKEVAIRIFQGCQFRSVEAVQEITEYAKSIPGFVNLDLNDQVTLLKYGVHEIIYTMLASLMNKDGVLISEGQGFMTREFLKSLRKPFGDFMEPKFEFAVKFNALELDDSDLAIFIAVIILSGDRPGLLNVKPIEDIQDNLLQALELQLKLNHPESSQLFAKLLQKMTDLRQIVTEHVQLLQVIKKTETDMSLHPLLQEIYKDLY
Chain of zebrafish Thyroid Hormone Receptor alpha (TRa), thraa (gene 30670) (Q98867 whole entry, looked up, the tested form may be a part): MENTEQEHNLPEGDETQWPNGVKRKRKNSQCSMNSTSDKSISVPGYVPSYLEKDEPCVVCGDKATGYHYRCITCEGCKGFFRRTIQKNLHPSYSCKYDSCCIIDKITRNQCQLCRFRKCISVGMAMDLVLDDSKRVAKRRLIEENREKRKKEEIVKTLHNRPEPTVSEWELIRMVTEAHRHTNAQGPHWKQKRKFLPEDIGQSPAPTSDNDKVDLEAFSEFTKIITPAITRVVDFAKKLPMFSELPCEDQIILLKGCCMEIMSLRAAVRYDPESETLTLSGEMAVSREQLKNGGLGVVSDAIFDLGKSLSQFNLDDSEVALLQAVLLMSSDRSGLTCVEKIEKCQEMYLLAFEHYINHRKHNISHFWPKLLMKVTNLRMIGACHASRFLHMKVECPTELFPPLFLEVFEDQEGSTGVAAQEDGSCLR
Chain of mouse Peroxisome Proliferator-activated Receptor gamma (PPARg), Pparg (gene 19016) (P37238 whole entry, looked up, the tested form may be a part): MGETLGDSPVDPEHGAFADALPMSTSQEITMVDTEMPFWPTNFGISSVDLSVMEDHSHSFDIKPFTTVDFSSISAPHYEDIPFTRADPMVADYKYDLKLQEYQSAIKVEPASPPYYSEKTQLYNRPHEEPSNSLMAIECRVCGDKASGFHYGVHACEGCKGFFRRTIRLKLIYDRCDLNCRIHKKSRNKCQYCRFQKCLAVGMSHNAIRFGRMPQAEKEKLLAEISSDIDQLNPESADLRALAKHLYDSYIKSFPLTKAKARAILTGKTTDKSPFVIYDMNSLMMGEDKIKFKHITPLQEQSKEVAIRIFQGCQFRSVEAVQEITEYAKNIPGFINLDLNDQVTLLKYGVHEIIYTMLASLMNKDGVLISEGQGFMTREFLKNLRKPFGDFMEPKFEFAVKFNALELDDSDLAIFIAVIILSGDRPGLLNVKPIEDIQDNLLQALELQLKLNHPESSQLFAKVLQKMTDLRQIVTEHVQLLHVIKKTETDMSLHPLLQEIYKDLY

CCCCC1C(=O)N(c2ccccc2)N(c2ccccc2)C1=O
inactive: [1] | [2] | [3] | [4]

O=C(O)/C=C/c1ccccc1
inactive: [5] | [6] | [7] | [8] | [9] | [10] | [11] | [12]

O=C(Oc1ccccc1)c1ccccc1O
inactive: [13]

CC(CCC(=O)O)(c1ccc(O)cc1)c1ccc(O)cc1
inactive: [14] | [5] | [6] | [7] | [15] | [8] | [16] | [17] | [9] | [10] | [11] | [18] | [12]
active: [14] 27.5 µM | [7] 100 µM

CCCCC/C=C\C/C=C\CCCCCCCC(=O)O
active: [13] 80.1 µM

CCCCCCCCCCCCc1ccc(O)cc1
inactive: [5] | [6] | [15] | [8] | [16] | [17] | [9] | [12]
active: [14] 610 nM and 239 nM | [7] 0.259 µM

CCCCCCCCCCCCCCCCCCOS(=O)(=O)O
inactive: [13]

COc1ccc(C(=O)c2ccccc2)c(O)c1
active: [14] 7.66 µM and 2.39 µM | [5] 74.1 µM and 41.1 µM | [6] 78.9 µM and 63.2 µM | [7] 26.7 µM
not listed: [1] | [2] | [3] | [4]
inactive: all other assays above

C=C1C[C@H]2[C@@H]3C=C(C)C4=CC(=O)CC[C@]4(C)[C@H]3CC[C@]2(C)[C@@]1(OC(C)=O)C(C)=O
active: [7] 931 nM and 619 nM
not listed: [1] | [2] | [3] | [4] | [9] | [14] | [17]
inactive: all other assays above

CO[Si](C)(C)OC
inactive: [13]

COc1ccc(-c2coc3cc(O)cc(O)c3c2=O)cc1
inactive: [5] | [6] | [7] | [15] | [8] | [16] | [17] | [9] | [10] | [11] | [18] | [12] | [13]
active: [14] 501 nM and 6.78 nM | [7] 2.51 µM
